Molecules are shown by their SMILES. A number with no mark means an inactive call. Records with an inconclusive call do not appear. Active and inactive are the calls of the source. Unless noted, calls follow the shape of the dose curve; as a rule, active = well fitted curve in the direction sought with a large enough effect in the repeat runs; inconclusive = weak or mixed curves; inactive = no such curve, though single readings can be large; an effect the other way counts as inactive or inconclusive.

The results in this text go back to PubChem BioAssay (Tox21).

A short description of assay [1]: qHTS assay to identify small molecule antagonists of the glucocorticoid receptor (GR) signaling pathway - cell viability counter screen (AID 720693). Also: nearly all actives have a fitted effect of over 55% in size. In general terms: In qHTS, concentration-response curves come from the screen itself.
Assay [2] can be described thus: qHTS assay for identifying genotoxic compounds that show differential cytotoxicity against isogenic chicken DT40 cell lines with known DNA damage response pathways - wild type cell line (AID 743012). Also: nearly all actives have a fitted effect of over 60% in size. Also: potency is read from the fitted curve at half-maximal effect. The essentials:
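Cytotoxicity in repair-proficient parental chicken DT40 cells serves as the comparator for Rad54/Ku70- and Rev3-deficient lines. Cells were exposed to compounds for 40 h at 37 C/5% CO2, and ATP-based luminescence (CellTiter-Glo) measured viability.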

Assay [3] in a line: qHTS assay for identifying genotoxic compounds that show differential cytotoxicity against isogenic chicken DT40 cell lines with known DNA damage response pathways - Rev3 mutant cell line (AID 743014). Also: nearly all actives have a fitted effect of over 55% in size. Also: potency is read from the fitted curve at half-maximal effect.
The nature of assay [4]: qHTS assay for identifying genotoxic compounds that show differential cytotoxicity against isogenic chicken DT40 cell lines with known DNA damage response pathways - Rad54/Ku70 mutant cell line (AID 743015). Also: nearly all actives have a fitted effect of over 60% in size. Also: potency is read from the fitted curve at half-maximal effect.
Assay [5] can be described thus: qHTS assay to identify small molecule antagonists of the androgen receptor (AR) signaling pathway using the MDA cell line - cell viability counter screen (AID 743041; also: nearly all actives have a fitted effect of over 45% in size; also: potency is read from the fitted curve at half-maximal effect). Put shortly:
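Viability read by CellTiter-Fluor fluorescence in the same wells as the antagonist screen, added after 15.5 h of a 16 h, 37C exposure. Human breast carcinoma MDA-kb2 AR-luc cells, compounds co-dosed with agonist R1881.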

Assay [6] is described as follows: qHTS assay to identify small molecule antagonists of the thyroid receptor (TR) signaling pathway - cell viability counter screen (AID 743064). Also: nearly all actives have a fitted effect of over 50% in size. Also: potency is read from the fitted curve at half-maximal effect. The essentials: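 Viability of T3-stimulated (1 nM final) GH3.TRE-Luc cells is measured by CellTiter-Fluor fluorescence after 23.5 h compound exposure at 37 °C plus 30 min reagent incubation.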
Assay [7] addresses Estrogen receptor (Homo sapiens) (UniProt P03372). The assay can be described thus: qHTS assay to identify small molecule antagonists of the estrogen receptor alpha (ER-alpha) signaling pathway (AID 743069; active = well fitted curve in the direction sought with a large enough effect in the signal ratio in the repeat runs, not every such curve was filed as active; the % refers to the signal ratio). The essentials:
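Antagonist mode: compounds in DMSO were co-added with 17beta-estradiol to ER-alpha-bla HEK293 cells (2% charcoal-stripped serum) and left 18 h at 37C. Reporter inhibition was measured as FRET fluorescence after 2 h LiveBLAzer substrate at room temperature.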

Assay [8] is described as follows: qHTS assay to identify small molecule antagonists of the estrogen receptor alpha (ER-alpha) signaling pathway - cell viability counter screen (AID 743074; calls by dose curve;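 also: HEK293 cells carrying ER-alpha-UAS-bla reporter stimulated with 17beta-estradiol; nearly all actives have a fitted effect of over 45% in size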).
For assay [9], the target named is Estrogen receptor (Homo sapiens) (UniProt P03372). The assay can be described thus: qHTS assay to identify small molecule agonists of the estrogen receptor alpha (ER-alpha) signaling pathway (AID 743075; calls by dose curve;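 also: HEK293 GripTite cells with ER-alpha and UAS-driven beta-lactamase reporter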).
Sequence of Estrogen receptor (Homo sapiens) (P03372 whole entry, looked up): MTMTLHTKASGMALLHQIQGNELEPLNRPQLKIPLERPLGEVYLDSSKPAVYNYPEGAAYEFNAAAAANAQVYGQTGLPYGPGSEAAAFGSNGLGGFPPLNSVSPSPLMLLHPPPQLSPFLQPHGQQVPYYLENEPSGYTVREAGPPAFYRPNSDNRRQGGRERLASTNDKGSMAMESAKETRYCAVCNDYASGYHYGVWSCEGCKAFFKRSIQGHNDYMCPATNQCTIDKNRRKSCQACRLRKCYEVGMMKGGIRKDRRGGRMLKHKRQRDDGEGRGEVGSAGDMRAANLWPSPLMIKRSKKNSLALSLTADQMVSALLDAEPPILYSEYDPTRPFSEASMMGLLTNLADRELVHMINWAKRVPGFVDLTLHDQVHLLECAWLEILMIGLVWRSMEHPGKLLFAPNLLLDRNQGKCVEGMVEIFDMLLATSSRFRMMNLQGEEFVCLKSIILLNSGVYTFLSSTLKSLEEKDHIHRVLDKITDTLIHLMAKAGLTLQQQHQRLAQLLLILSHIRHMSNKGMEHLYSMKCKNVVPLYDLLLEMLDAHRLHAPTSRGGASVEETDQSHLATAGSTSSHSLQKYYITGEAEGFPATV
Assay [10] shares this target. Nature of the assay: qHTS assay to identify small molecule agonists of the estrogen receptor alpha (ER-alpha) signaling pathway using the BG1 cell line (AID 743079). Also: nearly all actives have a fitted effect of over 20% in size.
The nature of assay [11]: qHTS assay to identify small molecule antagonists of the estrogen receptor alpha (ER-alpha) signaling pathway using the BG1 cell line (AID 743080; calls by dose curve;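 also: BG1 cells stimulated with 17beta-estradiol alongside compound; series mostly up to about 70 µM; nearly all actives have a fitted effect of over 25% in size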). Put shortly: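 Quantitative HTS on the Tox21 10K library: BG1 cells with endogenous ER-alpha and ERE-luciferase reporter, 17beta-estradiol stimulation, 21.5 h compound exposure, luminescence endpoint with parallel fluorescence cytotoxicity counter-read.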

Assay [12] is described as follows: qHTS assay to identify small molecule antagonists of the estrogen receptor alpha (ER-alpha) signaling pathway using the BG1 cell line - cell viability counter screen (AID 743081).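 Also: compound given together with 17beta-estradiol as the ER stimulus; series mostly up to about 70 µM; nearly all actives have a fitted effect of over 45% in size.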
The next assay addresses Aromatase (Homo sapiens) (UniProt P11511). The assay can be described thus: qHTS assay to identify aromatase inhibitors (AID 743083). Also: series mostly up to about 70 µM; nearly all actives have a fitted effect of over 55% in size.
Assay [13] has as its target Androgen receptor (Homo sapiens) (UniProt P10275). Nature of the assay: qHTS assay to identify small molecule agonists of the androgen receptor (AR) signaling pathway using the MDA cell line (AID 743040; also: nearly all actives have a fitted effect of over 20% in size). Put shortly:
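Luciferase agonist assay: 16 h compound exposure at 37C without CO2 in MDA-kb2 AR-luc cells, whose MMTV promoter responds to both AR and GR. Luminescence measured after 30 min room-temperature incubation with ONE-Glo.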

For assay [14] the target is unchanged. Nature of the assay: qHTS assay to identify small molecule antagonists of the androgen receptor (AR) signaling pathway using the MDA cell line (AID 743042; also: nearly all actives have a fitted effect of over 55% in size). The essentials:
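Antagonist mode: compounds plus R1881 agonist added to MDA-kb2 AR-luc cells, incubated 16 h at 37C. Luciferase reporter luminescence quantified, with multiplexed CellTiter-Fluor readout for cell viability.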

Assay [15] is described as follows: qHTS assay to identify small molecule antagonists of the thyroid receptor (TR) signaling pathway (AID 743065). Also: nearly all actives have a fitted effect of over 55% in size. Also: potency is read from the fitted curve at half-maximal effect. Put shortly:
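Antagonism measured as loss of luciferase signal in GH3 cells stably carrying a TRE-luciferase reporter, co-treated with compound and T3 (1 nM final) for 23.5 h at 37 C. Viability was read in the same well by CellTiter-Fluor.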

For assay [16], the system named is thyroid hormone receptor (rat, GH3 cells). The assay can be described thus: qHTS assay to identify small molecule agonists of the thyroid receptor (TR) signaling pathway (AID 743066; calls by dose curve).
Assay [17] in a line: qHTS assay to identify small molecule antagonists of the androgen receptor (AR) signaling pathway - cell viability counter screen (AID 743033; also: nearly all actives have a fitted effect of over 45% in size).
In assay [18] the target is Androgen receptor (Homo sapiens) (UniProt P10275). The assay can be described thus: qHTS assay to identify small molecule agonists of the androgen receptor (AR) signaling pathway (AID 743036; active = well fitted activation curve with a large enough effect in the signal ratio in the repeat runs, with a control signal flat, not every such curve was filed as active; the % refers to the signal ratio). Put shortly: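 Screening used 2,000 AR-bla HEK293 cells per well, treated 16 h at 37C with test compounds in DMSO alongside positive and DMSO-only controls; beta-lactamase activity was then read by LiveBLAzer B/G FRET fluorescence after 2 h at room temperature.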
Sequence of Androgen receptor (Homo sapiens) (P10275 whole entry, looked up): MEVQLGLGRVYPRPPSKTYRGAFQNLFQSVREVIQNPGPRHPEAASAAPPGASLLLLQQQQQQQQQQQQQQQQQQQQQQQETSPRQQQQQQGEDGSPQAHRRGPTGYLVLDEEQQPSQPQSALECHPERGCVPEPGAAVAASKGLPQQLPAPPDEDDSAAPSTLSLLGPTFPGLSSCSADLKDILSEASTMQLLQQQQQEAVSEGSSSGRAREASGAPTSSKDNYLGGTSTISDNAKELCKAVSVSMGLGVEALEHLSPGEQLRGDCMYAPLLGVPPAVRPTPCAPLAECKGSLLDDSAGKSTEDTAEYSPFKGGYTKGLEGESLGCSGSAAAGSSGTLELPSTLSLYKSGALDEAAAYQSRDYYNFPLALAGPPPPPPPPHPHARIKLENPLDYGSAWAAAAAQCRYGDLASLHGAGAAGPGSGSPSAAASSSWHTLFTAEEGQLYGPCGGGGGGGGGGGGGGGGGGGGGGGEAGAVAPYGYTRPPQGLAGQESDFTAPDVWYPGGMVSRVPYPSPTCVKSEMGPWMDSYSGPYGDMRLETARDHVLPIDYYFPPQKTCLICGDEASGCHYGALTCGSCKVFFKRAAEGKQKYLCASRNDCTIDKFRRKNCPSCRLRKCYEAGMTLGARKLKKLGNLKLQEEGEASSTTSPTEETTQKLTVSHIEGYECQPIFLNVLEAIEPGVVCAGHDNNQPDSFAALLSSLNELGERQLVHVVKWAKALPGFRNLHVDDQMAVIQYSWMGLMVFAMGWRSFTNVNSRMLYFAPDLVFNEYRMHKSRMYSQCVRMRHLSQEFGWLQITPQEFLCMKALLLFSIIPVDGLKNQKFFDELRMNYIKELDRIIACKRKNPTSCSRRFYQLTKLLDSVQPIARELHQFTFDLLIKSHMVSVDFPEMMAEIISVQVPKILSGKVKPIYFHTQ

Sequence of Aromatase (Homo sapiens) (P11511 whole entry, looked up): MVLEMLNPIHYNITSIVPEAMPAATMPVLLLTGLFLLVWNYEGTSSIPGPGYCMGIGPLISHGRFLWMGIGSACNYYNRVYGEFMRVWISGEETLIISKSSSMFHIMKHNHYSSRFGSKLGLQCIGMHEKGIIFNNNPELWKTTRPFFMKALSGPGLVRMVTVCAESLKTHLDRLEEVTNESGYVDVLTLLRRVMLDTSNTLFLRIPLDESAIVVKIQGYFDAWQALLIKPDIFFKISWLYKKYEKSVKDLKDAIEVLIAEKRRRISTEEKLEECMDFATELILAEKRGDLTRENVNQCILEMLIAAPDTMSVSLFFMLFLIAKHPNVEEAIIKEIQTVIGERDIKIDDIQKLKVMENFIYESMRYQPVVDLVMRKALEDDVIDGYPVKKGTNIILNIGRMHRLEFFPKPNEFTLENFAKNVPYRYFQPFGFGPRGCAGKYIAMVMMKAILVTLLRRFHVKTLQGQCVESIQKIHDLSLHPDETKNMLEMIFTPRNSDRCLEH

With `CC1=CC[C@H](C(C)C)C=C1`, the Potency result in [1], in assay [5], in assay [6], in assay [7], in assay [8] and in assay [9] was “inactive” each time. In addition, the Potency entry (in [10]; in assay [11]; in assay [12]; in the assay with Aromatase (Homo sapiens)) was “inactive” each time. Besides, the Potency in [2] is 61.1 µM (active); in assay [3], 68.6 µM (active); in assay [4], 61.1 µM (active).
As for `O=C(O)C1(C(=O)Nc2ccc(Cl)cc2Cl)CC1`, the Potency entry in assay [1], in assay [13], in [5], in [14], in assay [6] and in [16] was “inactive” each time. Moreover, the Potency result (in assay [9]; in [10]; in assay [12]; in the assay with Aromatase (Homo sapiens)) was “inactive” throughout. Moreover, the values for the Potency in [2], in assay [3] and in assay [15] were 61.1 µM (active), 68.6 µM (active) and 68.6 µM (active), respectively.
In the case of `CN(Cc1ccc(C(C)(C)C)cc1)Cc1cccc2ccccc12`, the Potency result in assay [1], in assay [2], in [3], in assay [17], in [5] and in [16] was “inactive” throughout. Besides, the Potency entry in assay [7], in [8], in assay [9], in [10], in assay [11] and in assay [12] was “inactive” each time. For the same compound, in the assay with Aromatase (Homo sapiens), the Potency entry was “inactive”.
Consider `CC(CC=O)c1ccccc1` (stereo unspecified), for which the Potency entry in assay [1], in assay [2], in assay [3], in assay [17], in assay [5] and in [6] was “inactive” in each case. The Potency entry in assay [15], in assay [16], in assay [7], in assay [8], in assay [9] and in [10] was “inactive” in each case. In addition, the Potency entry (in assay [11]; in assay [12]; in the assay with Aromatase (Homo sapiens)) was “inactive” each time.
For `CCOc1ccc(N=Nc2ccc(/C=C/c3ccc(N=Nc4ccc(OCC)cc4)cc3S(=O)(=O)O)c(S(=O)(=O)O)c2)cc1`, the Potency result in [1], in assay [2], in [3], in [17], in assay [16] and in [8] was “inactive” in each case. Further, the Potency entry in the assay with Aromatase (Homo sapiens) is “inactive”. Moreover, the Potency in [5] is 53.6 µM (active); in assay [6] it was 47.8 µM (active); in [15] it was 47.8 µM (active).
With `O=C(O)C(S)C(S)C(=O)O` (stereo unspecified), the Potency entry in [1], in assay [2], in [3], in [17], in assay [5] and in [16] was “inactive” throughout. The Potency entry (in [8]; in assay [12]; in the assay with Aromatase (Homo sapiens)) was “inactive” in each case. For the same compound, the Potency in assay [6] was 26.6 µM (active); in assay [15], 11.9 µM (active).
`Cc1[nH]c(C)c(Cl)c(=O)c1Cl`: the Potency entry in [1], in assay [2], in assay [3], in assay [5], in assay [6] and in assay [15] was “inactive” in each case. For the same compound, the Potency result in assay [16], in assay [7], in assay [8], in [9], in assay [10] and in assay [11] was “inactive” each time. For the same compound, the Potency entry (in assay [12]; with Aromatase (Homo sapiens)) was “inactive” each time.
In the case of `C/C=C/C=C/CO`, the Potency result in assay [1], in assay [2], in assay [5], in assay [6], in assay [15] and in [16] was “inactive” throughout. Besides, the Potency result (in assay [8]; in [12]; with Aromatase (Homo sapiens)) was “inactive” throughout. Also, the Potency in assay [3] was 61.1 µM (active).
For the compound `CN(C)CCCN1c2ccccc2Sc2ccccc21`, the Potency result (in [1]; in [5]; in [16]; in assay [8]; in assay [12]; with Aromatase (Homo sapiens)) was “inactive” each time. The values for the Potency in [2], in assay [3] and in assay [6] were 9.02 µM (active), 5.69 µM (active) and 2.85 µM (active), respectively.
As for `CCOC(=O)COC(=O)c1cc(Oc2ccc(C(F)(F)F)cc2Cl)ccc1[N+](=O)[O-]`, the Potency entry in [1], in [18], in assay [13], in assay [5], in assay [14] and in [15] was “inactive” each time. The Potency result in assay [16], in assay [8] and in assay [12] was “inactive” each time. In addition, the results for the Potency in assay [2] and in assay [3] were 21.7 µM (active) and 12.2 µM (active), respectively.
With `CCn1cc(C(=O)O)c(=O)c2cnc(N3CCNCC3)nc21`, the Potency entry in assay [1], in [2], in assay [3], in assay [17], in [5] and in assay [6] was “inactive” in each case. Also, the Potency entry (in [15]; in assay [16]; in [8]; in assay [12]; in the assay with Aromatase (Homo sapiens)) was “inactive” throughout.
Take `CC[N+](C)(CC)CCOC(=O)C(O)(c1ccccc1)C1CCCCC1` (stereo unspecified): the Potency result in assay [1], in assay [2], in assay [3], in assay [17], in [15] and in assay [16] was “inactive” throughout. In addition, the Potency result (in assay [7]; in [8]; in [9]; in assay [11]; in assay [12]; with Aromatase (Homo sapiens)) was “inactive” in each case.
Regarding `Clc1ccc2c(c1)CCc1cccnc1C2=C1CCNCC1`, the Potency result in assay [1], in assay [5], in assay [7], in assay [9] and in assay [12] was “inactive” in each case. For the same compound, the Potency in assay [2] is 5.31 µM (active); in [3] it was 7.5 µM (active); in assay [4] it was 8.41 µM (active); in [15] it was 9.44 µM (active).
`CCCCNc1ccc(C(=O)OCCOCCOCCOCCOCCOCCOCCOCCOCCOC)cc1`: the Potency result in assay [1], in assay [2], in assay [3], in [4], in assay [5] and in [15] was “inactive” throughout. Moreover, the Potency result in assay [16], in assay [7], in [8], in assay [9], in [10] and in assay [12] was “inactive” each time. Moreover, in the assay with Aromatase (Homo sapiens), the Potency result is “inactive”.
In the case of `CCCCC(CC)CN1C(=O)C2C3C=CC(C3)C2C1=O` (stereo unspecified), the Potency result in assay [1], in assay [5], in assay [16], in assay [8], in assay [9] and in [10] was “inactive” in each case. Further, the Potency result in assay [11] and in assay [12] was “inactive” each time. For the same compound, the Potency in assay [2] was 38.6 µM (active); in [3], 27.3 µM (active); in [4], 43.3 µM (active); in assay [15] it was 48.6 µM (active).
